Test results reported in publication PMC11062922 (Nature Chemical Biology, 2023).
Read-outs that look alike come from different tables or passages of the source.

Columns and labels:
AIFM1 = tested on: AIFM1; parameters: species or system human, MV4-11 + K-562 + COLO205 + SK-N-BE2 + OVCAR-8; details: read-out: apparent Kd; compound concentrations: 100 nM and 1000 nM (sheet 'Samples'), CATDS: 7.0265848272952805E-2; n = 1
CLK1 = tested on: CLK1; parameters: species or system human, MV4-11 + K-562 + COLO205 + SK-N-BE2 + OVCAR-8; details: read-out: apparent Kd; compound concentrations: 100 nM and 1000 nM (sheet 'Samples'), CATDS: 0.104887627590219; n = 1
CLK4 = tested on: CLK4; parameters: species or system human, MV4-11 + K-562 + COLO205 + SK-N-BE2 + OVCAR-8; details: read-out: apparent Kd; compound concentrations: 100 nM and 1000 nM (sheet 'Samples'), CATDS: 9.5715512322220406E-2; n = 1
CSNK1G1 = tested on: CSNK1G1; parameters: species or system human, MV4-11 + K-562 + COLO205 + SK-N-BE2 + OVCAR-8; details: read-out: apparent Kd, compound concentrations: 100 nM and 1000 nM (sheet 'Samples'), n = 1
DAPK3 = tested on: DAPK3; parameters: species or system human, MV4-11 + K-562 + COLO205 + SK-N-BE2 + OVCAR-8; details: read-out: apparent Kd; compound concentrations: 100 nM and 1000 nM (sheet 'Samples'), CATDS: 8.3155449206082505E-2; n = 1
DCTPP1 = tested on: DCTPP1; parameters: species or system human, MV4-11 + K-562 + COLO205 + SK-N-BE2 + OVCAR-8; details: read-out: apparent Kd; compound concentrations: 100 nM and 1000 nM (sheet 'Samples'), CATDS: 5.7600915047594299E-2; n = 1
FN3KRP = tested on: FN3KRP; parameters: species or system human, MV4-11 + K-562 + COLO205 + SK-N-BE2 + OVCAR-8; details: read-out: apparent Kd; compound concentrations: 100 nM and 1000 nM (sheet 'Samples'), CATDS: 6.5569795708597098E-2; n = 1
FN3K = tested on: FN3K; parameters: species or system human, MV4-11 + K-562 + COLO205 + SK-N-BE2 + OVCAR-8; details: read-out: apparent Kd; compound concentrations: 100 nM and 1000 nM (sheet 'Samples'), CATDS: 6.57741887652563E-2; n = 1
MAPK3 = tested on: MAPK3; parameters: species or system human, MV4-11 + K-562 + COLO205 + SK-N-BE2 + OVCAR-8; details: read-out: apparent Kd; compound concentrations: 100 nM and 1000 nM (sheet 'Samples'), CATDS: 8.8800747421998102E-2; n = 1
NEK2 = tested on: NEK2; parameters: species or system human, MV4-11 + K-562 + COLO205 + SK-N-BE2 + OVCAR-8; details: read-out: apparent Kd; compound concentrations: 100 nM and 1000 nM (sheet 'Samples'), CATDS: 7.0168858397625197E-2; n = 1
PBK = tested on: PBK; parameters: species or system human, MV4-11 + K-562 + COLO205 + SK-N-BE2 + OVCAR-8; details: read-out: apparent Kd; compound concentrations: 100 nM and 1000 nM (sheet 'Samples'), CATDS: 7.2795732103844296E-2; n = 1
Q6ZSR9 = Q6ZSR9 (human, UniProt Q6ZSR9); parameters: species or system MV4-11 + K-562 + COLO205 + SK-N-BE2 + OVCAR-8; details: read-out: apparent Kd; compound concentrations: 100 nM and 1000 nM (sheet 'Samples'), CATDS: 6.3978551473772294E-2; n = 1
RABL3 = tested on: RABL3; parameters: species or system human, MV4-11 + K-562 + COLO205 + SK-N-BE2 + OVCAR-8; details: read-out: apparent Kd; compound concentrations: 100 nM and 1000 nM (sheet 'Samples'), CATDS: 7.0827671495760899E-2; n = 1
TESK1 = tested on: TESK1; parameters: species or system human, MV4-11 + K-562 + COLO205 + SK-N-BE2 + OVCAR-8; details: read-out: apparent Kd; compound concentrations: 100 nM and 1000 nM (sheet 'Samples'), CATDS: 6.7543584282145103E-2; n = 1
ADRBK1 = tested on: ADRBK1; parameters: species or system human, MV4-11 + K-562 + COLO205 + SK-N-BE2 + OVCAR-8; details: read-out: apparent Kd, compound concentrations: 100 nM and 1000 nM (sheet 'Samples'), n = 1
NQO2 = tested on: NQO2; parameters: species or system human, MV4-11 + K-562 + COLO205 + SK-N-BE2 + OVCAR-8; details: read-out: apparent Kd; compound concentrations: 100 nM and 1000 nM (sheet 'Samples'), CATDS: 0.164283529908442; n = 1
PDXK = tested on: PDXK; parameters: species or system human, MV4-11 + K-562 + COLO205 + SK-N-BE2 + OVCAR-8; details: read-out: apparent Kd; compound concentrations: 100 nM and 1000 nM (sheet 'Samples'), CATDS: 0.18883200846926201; n = 1
TP53RK = tested on: TP53RK; parameters: species or system human, MV4-11 + K-562 + COLO205 + SK-N-BE2 + OVCAR-8; details: read-out: apparent Kd; compound concentrations: 100 nM and 1000 nM (sheet 'Samples'), CATDS: 0.1506883600127; n = 1
VDAC3 = tested on: VDAC3; parameters: species or system human, MV4-11 + K-562 + COLO205 + SK-N-BE2 + OVCAR-8; details: read-out: apparent Kd; compound concentrations: 100 nM and 1000 nM (sheet 'Samples'), CATDS: 0.190251033630114; n = 1
MAPK9 = tested on: MAPK9; parameters: species or system human, MV4-11 + K-562 + COLO205 + SK-N-BE2 + OVCAR-8; details: read-out: apparent Kd; compound concentrations: 100 nM and 1000 nM (sheet 'Samples'), CATDS: 0.30035248026311001; n = 1
PRKACG = tested on: PRKACG; parameters: species or system human, MV4-11 + K-562 + COLO205 + SK-N-BE2 + OVCAR-8; details: read-out: apparent Kd; compound concentrations: 100 nM and 1000 nM (sheet 'Samples'), CATDS: 0.40146810270516797; n = 1

Chain of Q6ZSR9 (Q6ZSR9 whole entry, looked up): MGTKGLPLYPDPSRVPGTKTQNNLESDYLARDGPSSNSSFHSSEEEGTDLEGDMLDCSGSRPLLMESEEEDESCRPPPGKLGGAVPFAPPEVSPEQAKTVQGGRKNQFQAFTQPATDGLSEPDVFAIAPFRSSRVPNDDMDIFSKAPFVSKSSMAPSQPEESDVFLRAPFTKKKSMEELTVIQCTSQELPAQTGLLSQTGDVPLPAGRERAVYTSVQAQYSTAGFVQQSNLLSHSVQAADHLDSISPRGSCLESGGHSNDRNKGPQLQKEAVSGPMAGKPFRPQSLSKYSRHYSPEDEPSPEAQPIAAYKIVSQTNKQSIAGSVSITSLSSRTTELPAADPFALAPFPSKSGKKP

Compound O=C1N=C(NCCc2ccc(F)cc2)S/C1=C\c1ccc2ncccc2c1 [RO4508340-000] has a potency estimated from few doses (AIFM1) of 1310 nM, a potency estimated from few doses (CLK1) of 643 nM and a potency estimated from few doses (CLK4) of 744 nM. It also gave a potency estimated from few doses (CSNK1G1; CATDS: 5.5121042551324002E-2) of 2380 nM, a potency estimated from few doses (DAPK3) of 948 nM and a potency estimated from few doses (DCTPP1) of 2100 nM. It also gave a potency estimated from few doses (FN3KRP) of 1530 nM, a potency estimated from few doses (FN3K) of 1520 nM and a potency estimated from few doses (MAPK3) of 844 nM. The potency estimated from few doses (NEK2) was 1320 nM, the potency estimated from few doses (PBK) was 1220 nM and the potency estimated from few doses (Q6ZSR9) was 1620 nM. The potency estimated from few doses (RABL3) was 1290 nM and the potency estimated from few doses (TESK1) was 1430 nM.

CCn1cnc2c(N)ncnc21 [GW345098X] gave a potency estimated from few doses (ADRBK1; CATDS: 0.15222698888400599) of 2400 nM, a potency estimated from few doses (CSNK1G1; CATDS: 0.16245140586904) of 2080 nM and a potency estimated from few doses (NQO2) of 2040 nM. It also gave a potency estimated from few doses (PDXK) of 1560 nM, a potency estimated from few doses (TP53RK) of 2450 nM and a potency estimated from few doses (VDAC3) of 1540 nM.

For COC(=O)c1c(-c2ccccc2)c2cc(OC)ccc2c(=O)n1Cc1ccccc1 [TPKI-97], the potency estimated from few doses (ADRBK1; CATDS: 0.31449304008803602) was 1400 nM, the potency estimated from few doses (MAPK9) was 1550 nM and the potency estimated from few doses (PRKACG) was 872 nM.
